Laboratory results published in PubChem BioAssay (NCI).
Compounds without any hit were thinned out: in the full panel of roughly 83,000, 20% have a hit.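 How to read the values: 0–100, growth inhibition (40 = 60% inhibited); 0, no net growth; -100 to 0, cell death (-40 = 40% of starting cells died; -100 = all dead).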 Unmarked numbers belong to inactive results. Activity calls are given as the source filed them. The calls were made as follows: active = growth percent below 10; inactive = the rest.

Key:
Assay in all cases: NCI-60 one-dose screen, 48 h (100 = growth as untreated, 0 = no growth, -100 = all killed)
NCI-H23 lung = details: 10 µM unless noted
NCI-H322M lung = details: 10 µM unless noted
HOP-62 NSCLC = details: 10 µM unless noted
NCI-H460 lung = details: 10 µM unless noted
HOP-92 NSCLC = details: 10 µM unless noted
A549/ATCC NSCLC = details: 10 µM unless noted
786-0 renal = details: 10 µM unless noted
COLO 205 colon = details: 10 µM unless noted
DU-145 prostate = details: 10 µM unless noted
K-562 leukemia = details: 10 µM unless noted
MALME-3M melanoma = details: 10 µM unless noted
MDA-MB-231 breast = details: 10 µM unless noted
RXF 393 renal = details: 10 µM unless noted
SF-268 CNS = details: 10 µM unless noted
SF-295 CNS = details: 10 µM unless noted
SF-539 CNS = details: 10 µM unless noted
UACC-257 melanoma = details: 10 µM unless noted
M14 melanoma = details: 10 µM unless noted
NCI-H522 lung = details: 10 µM

Row | SMILES | growth (NCI-H23 lung) | growth (NCI-H322M lung) | growth (HOP-62 NSCLC) | growth (NCI-H460 lung) | growth (HOP-92 NSCLC) | growth (A549/ATCC NSCLC) | growth (786-0 renal) | growth (COLO 205 colon) | growth (DU-145 prostate) [%] | growth (K-562 leukemia) | growth (MALME-3M melanoma) | growth (MDA-MB-231 breast) | growth (RXF 393 renal) | growth (SF-268 CNS) | growth (SF-295 CNS) | growth (SF-539 CNS) | growth (UACC-257 melanoma) | growth (M14 melanoma) | growth (NCI-H522 lung) [%]
1 | Cc1cc(=O)oc2c1ccc1oc(C(=O)c3ccccc3)c(C)c12 | 82.1% | 112% | 115% | 85% | 105% | 93.8% | 99.5% | 93.5% | 98.5 | 49.2% | 113% | 76.3% | 99.8% | 122% | 55.8% | 92.5% | 100% | 77.2% | –
2 | Nc1cccc2c(=S)c3ccccc3[nH]c12 | 95.9% | 92.1% | 82.7% | 95.7% | 98.4% | 108% | 106% | 114% | 113 | 91% | 102% | 68.3% | 95.1% | 92.5% | 97.3% | 96.9% | 99% | 102% | –
3 | O=[N+]([O-])c1ccc2nc(N/N=C/c3ccc(O)cc3)sc2c1 | 73.3% | 58.8% | 68.7% | 48.5% | 58.9% | 30.7% | 50.9% | 89.9% | 60.1 | 31.6% | 65% | 82.9% | 103% | 64.1% | 86.7% | 49.5% | 66.6% | 83% | –
4 | c1ccc2cc(-c3n(Cc4ccc5ccccc5n4)c4ccccc4[n+]3Cc3ccc4ccccc4n3)ccc2c1 | -16.5% (active) | 7.73% (active) | -7% (active) | -57.3% (active) | -31.6% (active) | 6.23% (active) | 5.11% (active) | -66.7% (active) | 13.3 | -6.05% (active) | -32.9% (active) | -21% (active) | -18.8% (active) | -3.09% (active) | -13.7% (active) | 0.28% (active) | -14.2% (active) | -8.82% (active) | –
5 | O=C(N/N=C/c1ccc2c(c1)OCO2)c1cnn2c1NC(c1ccccc1)C2 (stereo not drawn) | 57.1% | 59.6% | – | 30.1% | 73.7% | 45% | 78.9% | – | 60.9 | 29.8% | 55.1% | 53.2% | 6.73% (active) | 66% | 47.3% | 59.1% | 72.4% | 42.7% | 45.7
6 | O=c1c2cc(F)ccc2oc2c(NCCNCCO)nc3ccccc3c12 | 53% | 36.1% | – | 13.1% | 38.4% | – | 42% | – | 35.8 | -36.9% (active) | 56.4% | 40.4% | 34.3% | 47.5% | 63.6% | 46.3% | 92% | 60.1% | 39.8
7 | CCN(c1ccc(C(=O)N2CCN(c3ccccc3)CC2)cc1)S(C)(=O)=O | 103% | 102% | 104% | 108% | – | 105% | 101% | 113% | 108 | 96.4% | 94.2% | 119% | – | 98.7% | – | 103% | – | 104% | –
8 | COc1ccc(Nc2nc(NCCNc3ccnc4cc(Cl)ccc34)nc(N3CCOCC3)n2)cc1 | 82.3% | 74.5% | 92.2% | 37.2% | – | 70.9% | 57.2% | -37.2% (active) | 67.7 | 6.77% (active) | -80.2% (active) | 25.2% | – | 58.3% | – | 38.1% | – | 19.9% | –
